Inconclusive results are not listed. The source holds several records for some structures; these can differ, active in one and inactive in another. Activity calls are given as the source filed them. The calls were made as follows: active = hit-call score of the fitted dose curve at least 0.9, where 1 is the maximum; inconclusive = response in the unintended direction; inactive = score below 0.9.
Read-out: glucuronosyltransferase (UGT1A1), UGT1A1 (gene 54658)
Experiment: CLD_UGT1A1_48hr: CellzDirect (CLD) Gene Expression Assay for glucuronosyltransferase (UGT1A1) at 48 hours (AID 2283709);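 also: actives increase expression relative to DMSO so potency refers to induction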
Method: CLD_48hr is a cell-based, multiplexed-readout assay that uses hepatocyte, a human liver primary cell, with measurements taken at 48 hours after chemical dosing in a 96-well plate.CLD_UGT1A1_48hr is one of 16 assay component(s) measured or calculated from the CLD_48hr assay. It is designed to make measurements of mRNA induction, a form of inducible reporter, as detected with chemiluminescence signals by Quantitative Nuclease Protection Assay (qNPA) technology.Data from the assay component CLD_UGT1A1_48hr was analyzed at the endpoint, CLD_UGT1A1_48hr, in the positive analysis fitting direction relative to DMSO as the negative control and baseline of activity. Using a type of inducible reporter, gain-of-signal activity can be used to understand changes in the reporter gene as they relate to the gene UGT1A1. Furthermore, this assay endpoint can be referred to as a primary readout. To generalize the intended target to other relatable targets, this assay endpoint is annotated to the transferase intended target family, where subfamily is glucuronosyltransferase.
Human hepatocyte cultures were treated daily for two consecutive days with fresh dosing solutions containing appropriate concentrations of the 320 ToxCast chemicals (chemical identities were blinded to CellzDirect and other ToxCast collaborators), vehicle control (0.2% DMSO), and positive control inducers as summarized in Table 1. Due to the large number of treatment groups and chemicals examined, the ToxCast chemicals were divided into two groups (spanning two independent cultures of hepatocytes from separate donor preparations (Hu778: ToxCast plates 1 and 2; Hu776: ToxCast plates 3 and 4). Each preparation of human hepatocyte cultures was treated with respective vehicle control, medium only control, set of six positive controls/reference chemicals for the five hepatic receptor pathways, and a subset of eight of the ToxCast chemicals (indoxacarb, pyrithiobac-sodium, norflurazon, cyhalofop-butyl, methomyl, thiram, acetochlor, and propiconazole). These replicate data, coupled with internal replicates designed within the blinded ToxCast chemical library, provided additional data to evaluate interindividual differences between hepatocyte preparations and their potential impact on chemical profiles.Cell morphology and integrity were evaluated using phase-contrast microscopy as an indicator of hepatocyte cell health (Tyson & Green, 1987). Cultures for each treatment group (i.e., media, vehicle [0.2% DMSO], positive control inducers [multiple concentrations], and the ToxCast chemicals [multiple concentrations]) were observed and cell morphology was assessed relative to vehicle control cultures at each harvest time point (0, 6, 24, or 48 h). […] Images were evaluated at the conclusion of the study to assess changes in cell integrity and account for the effects of chemical exposure on uncharacteristic changes in concentration-dependent gene expression profiles. The results from these determinations of apparent cytotoxicity were annotated (yes/no) alongside the corresponding qNPA data for reference.At the conclusion of each treatment period, hepatocyte cultures (96-well) were washed with 1 volume of HBSS, lysed by addition of 25 ul ArrayPlate lysis buffer (HTG, Tucson, AZ), and 70 ul/well of Denaturation Oil, denatured by incubation at 95C for 10 min, and frozen at approximately -70C until analysis by nuclease protection assay (qNPA) (Roberts et al., 2007). For qNPA analysis, cell lysates were thawed at 50C for approximately 30 min, qNPA probes were added, and samples were incubated at 95C for 10 min to begin the detection process by denaturing the target RNA, dissociating the duplexes and secondary structure hybridization. At the conclusion of the hybridization period, S1 nuclease reagent was added to each sample to digest all nonprotected nucleotides at 50C for 60-90 min. […]

Row | SMILES | AC50 | outcome
1 | C=CCC1=C(C)[C@@H](OC(=O)[C@@H]2[C@@H](C=C(C)C)C2(C)C)CC1=O | 7.38 µM (active) | –
2 | O=C(Nc1ccccc1)Nc1ccnc(Cl)c1 | 6.7 µM (active) | –
3 | CNC(=O)ON=CC(C)(C)SC | – | inactive
4 | CC(C)C1(C)N=C(c2nc3ccccc3cc2C(=O)O)NC1=O (stereo not given) | – | inactive
5 | CCOC(=O)CC(SP(=S)(OC)OC)C(=O)OCC (stereo not given) | – | inactive
6 | COc1nc(C)nc(NC(=O)NS(=O)(=O)c2ccccc2CCC(F)(F)F)n1 | – | inactive
7 | COP(N)(=O)SC (stereo not given) | – | inactive
8 | CO/C=C(/C(=O)OC)c1ccccc1Oc1cc(Oc2ccccc2C#N)ncn1 | – | inactive
9 | COC(=O)c1ccccc1C(=O)OC | – | inactive
10 | CCCCOC(=O)c1ccccc1C(=O)OCCCC | – | inactive
11 | CCNc1nc(Cl)nc(NC(C)C)n1 | 9.63 µM (active) | –
12 | CCCN(CCC)c1c([N+](=O)[O-])cc(S(N)(=O)=O)cc1[N+](=O)[O-] | – | inactive
13 | CC(Oc1ccc(Cl)cc1Cl)C(=O)O (stereo not given) | – | inactive
14 | O=C(O)c1nc(Cl)ccc1Cl | – | inactive
15 | COC(=O)C(C)Oc1ccc(Oc2ccc(Cl)cc2Cl)cc1 (stereo not given) | 20 µM (active) | inactive
16 | CCCCNC(=O)n1c(NC(=O)OC)nc2ccccc21 | – | inactive
17 | N#Cc1cc(Br)c(O)c(Br)c1 | – | inactive
18 | CNC(=S)S | – | inactive
19 | CCOC(=O)C(Cl)Cc1cc(-n2nc(C)n(C(F)F)c2=O)c(F)cc1Cl (stereo not given) | – | inactive
20 | COc1nc(C)nc(NC(=O)NS(=O)(=O)c2ccccc2Cl)n1 | – | inactive

Row | SMILES | AC50 | outcome
21 | COC(=O)C=C(C)OP(=O)(OC)OC | – | inactive
22 | Cc1cc(Cl)ccc1OCC(=O)O | – | inactive
23 | Fc1ccc(Oc2ccnc3cc(Cl)cc(Cl)c23)cc1 | – | inactive
24 | O=C(O)COc1nc(Cl)c(Cl)cc1Cl | – | inactive
25 | CCNc1nc(Cl)nc(NCC)n1 | – | inactive
26 | CC(C)(C)c1ccc(CSc2cnn(C(C)(C)C)c(=O)c2Cl)cc1 | – | inactive
27 | Oc1ccccc1-c1ccccc1 | – | inactive
28 | CC1COC(Cn2cncn2)(c2ccc(Oc3ccc(Cl)cc3)cc2Cl)O1 (stereo not given) | – | inactive
29 | CC1=C(C(=O)Nc2ccccc2)SCCO1 | – | inactive
30 | OC(c1ccc(Cl)cc1)(c1cncnc1)c1ccccc1Cl (stereo not given) | – | inactive
31 | COc1nc(NC(C)C)nc(NC(C)C)n1 | – | inactive
32 | COc1cnc(OC)n2nc(NS(=O)(=O)c3c(OCC(F)F)cccc3C(F)(F)F)nc12 | – | inactive
33 | CCCC1COC(Cn2cncn2)(c2ccc(Cl)cc2Cl)O1 (stereo not given) | – | inactive
34 | CC(C)Oc1cc(-n2nc(C(C)(C)C)oc2=O)c(Cl)cc1Cl | – | inactive
35 | CCCCC(CC)COC(=O)c1ccccc1C(=O)OCC(CC)CCCC (stereo not given) | – | inactive
36 | COP(=S)(OC)Oc1nc(Cl)c(Cl)cc1Cl | – | inactive
37 | CCON=C(CC)C1=C(O)CC(c2c(C)cc(C)cc2C)CC1=O (stereo not given) | – | inactive
38 | N#CC(CCc1ccc(Cl)cc1)(Cn1cncn1)c1ccccc1 (stereo not given) | – | inactive
39 | N#Cc1nn(-c2c(Cl)cc(C(F)(F)F)cc2Cl)c(N)c1S(=O)C(F)(F)F (stereo not given) | – | inactive

— PubChem BioAssay (EPA / NIEHS)
